Where “and” joins values, the source holds several entries; their conditions need not be identical. Identical values can stand only once. Records with an inconclusive call do not appear. Some structures have more than one record in an assay (separate samples or runs), and their calls can disagree. Calls of active or inactive are those of the source. Unless noted, the call rests on the fitted dose curve.

Assay [1] in a line: Nuclear factor erythroid 2-related factor 2/antioxidant responsive element (Nrf2/ARE) small molecule agonists: luciferase reporter gene qHTS assay in human keratinocytes (AID 1919969). Further: nearly all actives have a fitted effect of over 35% in size. Further: potency means the concentration at half of the fitted maximal effect. For orientation: Reporter assays use an easily measured gene product as a stand-in for the process of interest.
Assay [2] addresses Gonadotropin-releasing hormone receptor (Homo sapiens) (UniProt P30968). Briefly: Human gonadotropin-releasing hormone receptor (GnRHR) small molecule agonists, calcium flux assay in GnRHR-HEK293 cells (AID 1920063). Further: nearly all actives have a fitted effect of over 35% in size. The method in brief: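 Intracellular calcium rise is the read-out: engineered human GnRHR HEK293 cells, dye-loaded, are exposed to DMSO-dissolved compounds and fluorescence at Ex/Em 480/540 is tracked for 3 min.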
(Calcium assays in cells follow changes in intracellular calcium, usually with a dye or a luminescent sensor.)

The target in assay [3] is KiSS-1 receptor (Homo sapiens) (UniProt Q969F8). Briefly: Human kisspeptin (KISS1R) small molecule agonists, calcium flux assay in KISS1R-HEK293 cells (AID 1920064; active means well fitted activation curve with a large enough effect in the repeat runs). Summed up: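 Concentration-response testing used 15 concentrations in triplicate on human KISS1R-expressing HEK293 cells. Calcium-dependent fluorescence (Ex/Em 480/540) was followed kinetically for 3 min after compound transfer.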
KiSS-1 receptor (Homo sapiens), sequence (Q969F8 whole entry, looked up): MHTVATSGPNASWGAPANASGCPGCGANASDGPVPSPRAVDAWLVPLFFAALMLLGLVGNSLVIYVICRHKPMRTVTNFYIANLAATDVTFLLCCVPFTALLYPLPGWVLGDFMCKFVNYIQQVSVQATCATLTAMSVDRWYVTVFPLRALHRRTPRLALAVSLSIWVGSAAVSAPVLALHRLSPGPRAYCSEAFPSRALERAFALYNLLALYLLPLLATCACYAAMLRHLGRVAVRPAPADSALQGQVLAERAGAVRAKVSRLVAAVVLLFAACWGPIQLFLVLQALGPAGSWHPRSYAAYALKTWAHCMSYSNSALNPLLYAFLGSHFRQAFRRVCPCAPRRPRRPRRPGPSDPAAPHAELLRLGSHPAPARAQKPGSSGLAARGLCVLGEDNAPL

A short description of assay [4]: G protein-coupled receptor (GPCR) small molecule agonists, calcium flux assay: HEK293 wild type cell line counter screen (AID 1920065). The method in brief:
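Fluorescence intensity signals activation. After overnight (18 h) culture and a 1 h calcium dye load at 37 C, compounds are added by pin tool and the plate read at 480/540 nm for 3 min in 1 s steps.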

Assay [5] in a line: p53 small molecule agonists, cell-based qHTS assay with human liver microsomes (AID 1963577).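 Further: p53 response element beta-lactamase reporter cells with liver microsomes plus NADPH.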 Summed up: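 Reporter activation was measured by LiveBLAzer fluorescence intensity in p53RE-bla cells, which had been exposed to compounds for 16 h at 37 C alongside 0.5 mg/mL human liver microsomes and 0.5 mg/mL NADPH (final concentrations).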
For orientation: Quantitative high-throughput screening tests each substance at several concentrations.

Assay [6] can be described thus: p53 small molecule agonists, cell-based qHTS assay with rat liver microsomes (AID 1963578). The method in brief:
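Compound in DMSO added to p53RE-bla cells 5 h post-plating; rat microsomes/NADPH 0.5 mg/mL final; 16 h, 37 C; LiveBLAzer 2 h RT.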

A short description of assay [7]: p53 small molecule agonists, cell-based qHTS assay with human liver microsomes: qHTS cell viability counter screen (AID 1963579). Further: nearly all actives have a fitted effect of over 45% in size. The method in brief: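 HLM-supplemented (0.5 mg/mL final) and NADPH-supplemented (0.5 mg/mL final) p53RE-bla cultures, 4,000 cells per well, were dosed with compounds in DMSO for 16 h at 37 C; luminescent ATP detection (CellTiter-Glo, 30 min, room temperature) quantified surviving cells.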

Assay [8] in a line: p53 small molecule agonists, cell-based qHTS assay with rat liver microsomes: qHTS cell viability counter screen (AID 1963580). Further: nearly all actives have a fitted effect of over 45% in size. Summed up:
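Rat liver microsome (0.5 mg/mL final) and NADPH (0.5 mg/mL final) co-incubation with compounds for 16 h at 37 C on HCT-116 p53RE-bla cells; cytotoxicity taken from intracellular ATP luminescence.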

Assay [9] is described as follows: p53 small molecule agonists, cell-based qHTS assay: qHTS cell viability counter screen (AID 1963581). Further: nearly all actives have a fitted effect of over 45% in size. The method in brief: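 Luminescence from CellTiter-Glo, reflecting ATP content, serves as the cytotoxicity measure; it is taken after the 2 h reporter substrate step in HCT-116 p53RE-bla cells dosed for 16 h at 37 C.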
A short description of assay [10]: p53 small molecule agonists, cell-based qHTS assay (AID 1963582; active means well fitted activation curve with a large enough effect in the signal ratio in the repeat runs, not every such curve was filed as active; the % refers to the signal ratio). The method in brief: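 After plating, p53RE-bla cells sat 5 h in the incubator; compounds or DMSO vehicle were pinned in; a 16 h incubation at 37 C followed; FRET substrate was added and, 2 h later at RT, fluorescence was measured.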
Assay [11] deals with 5-hydroxytryptamine receptor 2A (Homo sapiens) (UniProt P28223). Briefly: 5-hydroxytryptamine receptor 2A (HTR2A) small molecule antagonists, cell-based qHTS assay (AID 1963586). Further: nearly all actives have a fitted effect of over 45% in size. Summed up:
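CHO cells stably expressing human HTR2A were plated for 18 h at 37 C, then loaded with calcium dye for 1 h. Compounds were preincubated 5 min at room temperature before DOI (4 nM solution) was added. Kinetic fluorescence was read for 3 min.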

The target is the same in assay [12]. Briefly: 5-hydroxytryptamine receptor 2A (HTR2A) small molecule agonists, cell-based qHTS assay (AID 1963587). Further: nearly all actives have a fitted effect of over 30% in size. The method in brief: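 Kinetic calcium-flux fluorescence (2 min, 1 sec intervals) after compound addition in agonist mode. HTR2A-CHO cells were cultured 18 h, then dye-loaded 1 h at 37 C.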
Assay [13] addresses Muscarinic acetylcholine receptor M1 (Homo sapiens) (UniProt P11229). Briefly: Cholinergic receptor muscarinic 1 (CHRM1) small molecule antagonists, cell-based qHTS assay (AID 1963588). Further: nearly all actives have a fitted effect of over 40% in size. Further: potency means the concentration at half of the fitted maximal effect. The method in brief:
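Compounds were tested at 15 concentrations in three independent runs. Dye-loaded CHRM1-CHO cells were exposed 5 min at room temperature before stimulation by acetylcholine added at 50nM. Intracellular calcium was read kinetically on FDSS for 3 min.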

The nature of assay [14]: cAMP Responsive Elements (CRE) small molecule agonists, cell-based qHTS assay (AID 1963590). Summed up: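 Compound exposure lasted 3 h at 37 C/5% CO2 in CRE-bla HEK 293T cells grown in assay medium with 10% dialyzed FBS and 25 mM HEPES. Reporter signal came from LiveBLAzer B/G FRET substrate, 2 h, room temperature.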
The nature of assay [15]: cAMP Responsive Elements (CRE) small molecule antagonists, cell-based qHTS assay (AID 1963591; active means well fitted inhibition curve with a large enough effect in the signal ratio in the repeat runs, not every such curve was filed as active; the % refers to the signal ratio). Summed up:
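Stimulation used NKH477 at a final 0.25 uM for 3 h in compound-treated CRE-bla HEK293T cells, seeded 18 h beforehand. Reporter activity was measured with LiveBLAzer B/G FRET substrate after 2 h at room temperature.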

Assay [16] addresses Beta-2 adrenergic receptor (Homo sapiens) (UniProt P07550). Briefly: Adrenergic beta2 receptor (ADRB2) small molecule antagonists, cell-based qHTS assay (AID 1963592). Further: series mostly up to about 92 µM; nearly all actives have a fitted effect of over 50% in size. Summed up: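 Assay format: CHO-ADRB2 cells, 18-20hr seeding at 37C/5% CO2, then compound plus 1nM isoproterenol agonist mix for 0.5hr RT. Homogeneous time-resolved fluorescence cAMP detection after 1hr, expressed as 665/615 nm ratio.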

Assay [17] shares this target. Briefly: Adrenergic beta2 receptor (ADRB2) small molecule agonists, cell-based qHTS assay (AID 1963593).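 Further: CHO cells stably overexpressing human ADRB2.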 Summed up:
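CHO cells stably over-expressing ADRB2 were plated overnight at 37C, then dosed with compounds plus a stimulation mix containing 100uM IBMX and 25uM Ro-20-1724 for 0.5hr at room temperature. cAMP was measured by HTRF competition, 1hr.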

For assay [18], the target named is D(2) dopamine receptor (Homo sapiens) (UniProt P14416). Briefly: Dopamine D2 receptor (DRD2) small molecule agonists, cell-based qHTS assay (AID 1963594). Further: nearly all actives have a fitted effect of over 35% in size. The method in brief:
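cAMP accumulation in DRD2-HEK293 cells measured by HTRF after 1 h detection; compounds added 10 min before NKH477 (200nM […]) forskolin-analogue stimulation, 30 min at room temperature, with Ro20-1724 present at 0.1 mM final.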

For assay [19], the target named is Muscarinic acetylcholine receptor M1 (Homo sapiens) (UniProt P11229). Briefly: Cholinergic receptor muscarinic 1 (CHRM1) small molecule agonists, cell-based qHTS assay (AID 1963589). Further: nearly all actives have a fitted effect of over 35% in size. Summed up: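 Fluorescent calcium dye reports M1 activation in stably transfected CHO cells. Compounds, 15 concentrations, added after 1 h dye loading at 37 C; kinetic reading at 1 sec intervals.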
Muscarinic acetylcholine receptor M1 (Homo sapiens), sequence (P11229 whole entry, looked up): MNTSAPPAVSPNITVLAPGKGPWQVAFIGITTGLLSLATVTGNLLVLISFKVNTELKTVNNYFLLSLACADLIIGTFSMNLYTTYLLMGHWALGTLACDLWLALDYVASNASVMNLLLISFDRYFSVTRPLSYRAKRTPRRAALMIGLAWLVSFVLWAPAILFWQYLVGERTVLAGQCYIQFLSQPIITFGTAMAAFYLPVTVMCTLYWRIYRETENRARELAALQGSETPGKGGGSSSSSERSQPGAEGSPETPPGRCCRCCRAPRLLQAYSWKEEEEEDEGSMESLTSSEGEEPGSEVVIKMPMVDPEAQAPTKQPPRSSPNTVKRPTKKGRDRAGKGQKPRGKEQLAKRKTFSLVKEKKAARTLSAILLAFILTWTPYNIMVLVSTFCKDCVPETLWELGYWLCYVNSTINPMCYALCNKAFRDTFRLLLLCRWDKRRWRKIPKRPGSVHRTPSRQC

The target of assay [20] is D(2) dopamine receptor (Homo sapiens) (UniProt P14416). Briefly: Dopamine D2 receptor (DRD2) small molecule antagonists, cell-based qHTS assay (AID 1963595; active means well fitted inhibition curve with a large enough effect in the signal ratio in the repeat runs, with a control signal flat; the % refers to the signal ratio). Summed up:
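In this cell-based antagonist screen, compounds act for 10 min at room temperature before a 30 min challenge with 12 nM quinpirole and 200 nM NKH477. cAMP is quantified by HTRF competition in DRD2-HEK293 cells containing 0.1 mM Ro20-1724.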

Beta-2 adrenergic receptor (Homo sapiens), sequence (P07550 whole entry, looked up): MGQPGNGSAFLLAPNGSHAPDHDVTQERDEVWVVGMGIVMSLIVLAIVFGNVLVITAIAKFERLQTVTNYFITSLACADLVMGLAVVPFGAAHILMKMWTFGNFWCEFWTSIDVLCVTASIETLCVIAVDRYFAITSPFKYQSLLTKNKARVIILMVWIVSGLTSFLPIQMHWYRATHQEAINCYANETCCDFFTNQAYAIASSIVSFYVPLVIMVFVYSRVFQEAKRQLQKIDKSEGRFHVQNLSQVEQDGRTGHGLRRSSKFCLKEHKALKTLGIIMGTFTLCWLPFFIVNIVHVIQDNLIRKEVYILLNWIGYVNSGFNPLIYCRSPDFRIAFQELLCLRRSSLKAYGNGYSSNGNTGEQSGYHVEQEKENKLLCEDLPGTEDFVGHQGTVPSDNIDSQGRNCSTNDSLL
D(2) dopamine receptor (Homo sapiens), sequence (P14416 whole entry, looked up): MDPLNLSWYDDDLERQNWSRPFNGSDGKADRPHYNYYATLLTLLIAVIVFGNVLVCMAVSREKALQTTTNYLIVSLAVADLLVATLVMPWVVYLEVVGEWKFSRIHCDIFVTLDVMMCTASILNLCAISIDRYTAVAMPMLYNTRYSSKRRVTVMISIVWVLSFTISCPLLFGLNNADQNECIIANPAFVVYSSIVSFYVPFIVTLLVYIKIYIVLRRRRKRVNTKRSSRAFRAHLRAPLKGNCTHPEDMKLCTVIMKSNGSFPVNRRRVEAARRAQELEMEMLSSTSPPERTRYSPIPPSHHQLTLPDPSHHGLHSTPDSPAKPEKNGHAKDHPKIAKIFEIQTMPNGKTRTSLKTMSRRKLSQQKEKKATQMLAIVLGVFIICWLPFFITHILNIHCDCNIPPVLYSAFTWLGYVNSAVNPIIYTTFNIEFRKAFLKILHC
5-hydroxytryptamine receptor 2A (Homo sapiens), sequence (P28223 whole entry, looked up): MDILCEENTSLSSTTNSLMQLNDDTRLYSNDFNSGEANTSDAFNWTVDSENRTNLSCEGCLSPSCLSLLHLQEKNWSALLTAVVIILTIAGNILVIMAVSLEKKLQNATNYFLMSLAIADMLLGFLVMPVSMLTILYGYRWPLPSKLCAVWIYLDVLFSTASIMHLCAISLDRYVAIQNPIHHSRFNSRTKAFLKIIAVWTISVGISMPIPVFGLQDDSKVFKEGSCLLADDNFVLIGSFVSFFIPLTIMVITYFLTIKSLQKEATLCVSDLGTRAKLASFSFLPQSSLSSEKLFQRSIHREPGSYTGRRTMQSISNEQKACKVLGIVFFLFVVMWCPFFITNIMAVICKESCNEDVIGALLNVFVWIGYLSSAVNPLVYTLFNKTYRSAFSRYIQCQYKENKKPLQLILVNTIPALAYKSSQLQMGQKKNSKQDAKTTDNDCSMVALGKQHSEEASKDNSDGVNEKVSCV
Gonadotropin-releasing hormone receptor (Homo sapiens), sequence (P30968 whole entry, looked up): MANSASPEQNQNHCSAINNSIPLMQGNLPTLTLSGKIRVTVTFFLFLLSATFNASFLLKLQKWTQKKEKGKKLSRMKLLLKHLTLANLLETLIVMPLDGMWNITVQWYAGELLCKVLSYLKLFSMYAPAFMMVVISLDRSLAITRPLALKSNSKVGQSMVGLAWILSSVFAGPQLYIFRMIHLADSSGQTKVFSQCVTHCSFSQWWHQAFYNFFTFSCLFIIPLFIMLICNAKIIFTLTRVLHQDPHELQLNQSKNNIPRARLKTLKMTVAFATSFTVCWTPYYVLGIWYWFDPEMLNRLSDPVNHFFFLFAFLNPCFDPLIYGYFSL

Turning to `CCCC[N+]1(C)CCCC1`, the Potency entry was “inactive and 54.8 µM (active)” in assay [1]; “inactive and 5.98 µM (active) and 4.27 µM (active)” in [13]. The Potency result in assay [2], in assay [3], in assay [4], in assay [5], in [6] and in [7] was “inactive” each time. Also, the Potency result in [8], in [9], in assay [10], in [11], in assay [12] and in assay [14] was “inactive” in each case. The Potency result in assay [15], in assay [16], in assay [17] and in assay [18] was “inactive” throughout.
For the molecule `Nc1ccccc1Cl`, the Potency entry in assay [1], in assay [2], in assay [3], in assay [4], in assay [5] and in assay [6] was “inactive” each time. In addition, the Potency result in assay [7], in assay [8], in assay [9], in assay [10], in assay [11] and in assay [12] was “inactive” in each case. Further, the Potency result in assay [13], in [19], in assay [14], in assay [15], in assay [16] and in assay [18] was “inactive” in each case. In assay [20], the Potency entry is “inactive”.
As for `CC(COc1ccc(Oc2ccccc2)cc1)Oc1ccccn1` (centres undefined), in assay [1], the Potency is 17.2 µM (active). Further, the Potency result in [2], in [3], in assay [4], in assay [5], in assay [6] and in assay [7] was “inactive” throughout. The Potency entry in assay [8], in assay [10], in assay [11], in assay [12], in assay [13] and in assay [19] was “inactive” in each case. For the same molecule, the Potency result in assay [14], in assay [15], in [16], in assay [18] and in [20] was “inactive” each time.
In the case of `O=S(=O)(O)C(F)(F)C(F)(F)C(F)(F)C(F)(F)C(F)(F)C(F)(F)C(F)(F)C(F)(F)F`, in assay [1], the Potency entry was “inactive and 61.1 µM (active)”. Besides, the Potency result in assay [2], in assay [3], in [4], in [5], in [6] and in [7] was “inactive” throughout. In addition, the Potency result in assay [8], in assay [9], in assay [10], in [11], in assay [12] and in [13] was “inactive” each time. For the same molecule, the Potency result in assay [19], in [14], in assay [15], in assay [16], in assay [18] and in assay [20] was “inactive” each time.
`Nc1c(Cl)c(Cl)nc(C(=O)O)c1Cl`: the Potency entry in assay [1], in assay [2], in assay [3], in assay [4], in assay [5] and in assay [6] was “inactive” in each case. Besides, the Potency entry in assay [7], in [9], in assay [10], in assay [11], in assay [12] and in assay [13] was “inactive” each time. Also, the Potency entry in [19], in assay [15], in assay [16], in [18] and in assay [20] was “inactive” each time.
`O=C(O)c1cc(Cl)ccc1Cl`: the Potency entry in assay [1], in [2], in assay [3], in assay [4], in assay [5] and in assay [6] was “inactive” throughout. Also, the Potency entry in [7], in assay [8], in assay [10], in assay [11], in assay [12] and in assay [13] was “inactive” each time. Also, the Potency result in [14], in assay [15], in assay [16], in [17], in assay [18] and in [20] was “inactive” throughout.

Source of the values: PubChem BioAssay (Tox21).
